# A collection of fitness landscapes (doi:10.1126/science.1257360)
# In all, about 140,000 sequences were measured (“enrichment ratio after two sorts for PhoP signalling”: median about 0, highest 2% from about 11 on). The sample as a whole holds a higher share of the highest values than the screen did.
# B1: PhoQ; a variant is named by its letters at X, in order, P23837 (parent)
# chain: MKKLLRLFFPLSLRVRFLLATAAVVLVLSLAYGMVALIGYSVSFDKTTFRLLRGESNLFYTLAKWENNKLHVELPENIDKQSPTMTLIYDENGQLLWAQRDVPWLMKMIQPDWLKSNGFHEIEADVNDTSLLLSGDHSIQQQLQEVREDDDDAEMTHSVAVNVYPATSRMPKLTIVVVDTIPVELKSSYMVWSWFIYVLSANLLLVIPLLWVAAWWSLRPIEALAKEVRELEEHNRELLNPATTRELTSLVRNLNRLLKSERERYDKYRTTLTDLTHSLKTPLXXLQXXLRSLRSEKMSVSDAEPVMLEQISRISQQIGYYLHRASMRGGTLLSRELHPVAPLLDNLTSALNKVYQRKGVNISLDISPEISFVGEQNDFVEVMGNVLDNACKYCLEFVEISARQTDEHLYIVVEDDGPGIPLSKREVIFDRGQRVDTLRPGQGVGLAVAREITEQYEGKIVAGESMLGGARMEVIFGRQHSAPKDE
# Variants of: B1
# Assay: enrichment ratio after two sorts for PhoP signalling (ratio (wild type AVST 3.29)); higher = more functional
# Conditions: with PhoP (E. coli)
row,Variant,enrichment ratio
1,GFAN,≤ 0.25
2,KGPY,≤ 0.25
3,SFLV,1.19
4,FSLV,8.86
5,SKHK,≤ 0.25
6,SALV,14.6
7,TSLV,14.6
8,SKLV,12
9,SSLV,16.8
10,NSLV,2.78
11,KQLV,≤ 0.25
12,KSLV,≤ 0.25
13,DLQF,≤ 0.25
14,PGYR,≤ 0.25
15,QDIQ,≤ 0.25
16,RNIE,≤ 0.25
17,YSWN,≤ 0.25
18,IQID,≤ 0.25
19,LDQS,≤ 0.25
20,DPLV,≤ 0.25
21,YGLV,13.5
22,SYLV,0.334
23,MPLV,≤ 0.25
24,QPLV,≤ 0.25
25,STLV,15.4

row,Variant,enrichment ratio
1,SPLV,≤ 0.25
2,MELV,18.1
3,SQLV,11.8
4,KYLV,≤ 0.25
5,MMLV,≤ 0.25
6,NFLV,≤ 0.25
7,ITPL,≤ 0.25
8,WHNG,≤ 0.25
9,TSSF,9.67
10,YPTT,≤ 0.25
11,ISMW,≤ 0.25
12,FIHY,≤ 0.25
13,QLFD,3.39
14,HRQG,≤ 0.25
15,YGLM,13
16,YGDM,0.798
17,YGWM,≤ 0.25
18,HFAL,≤ 0.25
19,SCRE,≤ 0.25
20,DVLL,≤ 0.25
21,TISE,24.4
22,SESE,24.9
23,QESE,≤ 0.25
24,SLSE,1.48
25,RISE,≤ 0.25

row,Variant,enrichment ratio
1,TASE,11.3
2,TESE,20
3,NESE,≤ 0.25
4,KASE,≤ 0.25
5,AISE,2.44
6,NASE,≤ 0.25
7,DDSE,1.96
8,HLPY,≤ 0.25
9,MSKE,≤ 0.25
10,YPSK,≤ 0.25
11,TVFP,≤ 0.25
12,VDTN,≤ 0.25
13,KYSE,≤ 0.25
14,LNSE,≤ 0.25
15,SISE,12.6
16,SRSE,≤ 0.25
17,SPSE,≤ 0.25
18,NVSE,≤ 0.25
19,SQSE,11.4
20,GNSE,≤ 0.25
21,SNSE,16.4
22,TVSE,14.1
23,DPSE,≤ 0.25
24,SDSE,≤ 0.25
25,FFRE,≤ 0.25

row,Variant,enrichment ratio
1,EVVH,≤ 0.25
2,TGPK,≤ 0.25
3,GKHW,≤ 0.25
4,FNVA,≤ 0.25
5,KTII,≤ 0.25
6,TGSE,7.38
7,SGSE,15.4
8,GGSE,≤ 0.25
9,IEKG,≤ 0.25
10,LARL,≤ 0.25
11,SSPS,≤ 0.25
12,YHLR,≤ 0.25
13,MSPM,≤ 0.25
14,MSYK,≤ 0.25
15,MSYD,≤ 0.25
16,MSTA,≤ 0.25
17,MSGM,6.76
18,MSCI,16.7
19,MSYI,12.1
20,MSWM,23.7
21,MSCA,0.541
22,MSPI,≤ 0.25
23,MSCS,0.763
24,MSWI,14.1
25,KTWF,≤ 0.25

row,Variant,enrichment ratio
1,YIVR,≤ 0.25
2,DSYR,≤ 0.25
3,WDLV,≤ 0.25
4,SPGS,≤ 0.25
5,AEGC,2.22
6,MSQM,≤ 0.25
7,MSAS,12.6
8,MSFD,≤ 0.25
9,MSFY,12.3
10,MSSF,0.41
11,KAFL,≤ 0.25
12,MSSM,11.9
13,MAFL,12.9
14,KSFY,≤ 0.25
15,MSAT,7.26
16,WIAS,≤ 0.25
17,NAFL,0.25
18,PAHY,≤ 0.25
19,AKLK,≤ 0.25
20,MEND,≤ 0.25
21,PTHW,≤ 0.25
22,AVIT,1.3
23,MIMD,≤ 0.25
24,LLDF,≤ 0.25
25,NAWF,≤ 0.25

row,Variant,enrichment ratio
1,PFLK,≤ 0.25
2,RPFK,≤ 0.25
3,MSHQ,12
4,MSGI,17.5
5,MSLA,5.33
6,MSHP,≤ 0.25
7,MSTD,≤ 0.25
8,MSLM,15.9
9,MSLF,1.86
10,MSGD,≤ 0.25
11,MSTC,1.5
12,MSFA,2.31
13,MSGR,≤ 0.25
14,MSFC,14.1
15,IAPP,≤ 0.25
16,NMIK,≤ 0.25
17,DCGT,≤ 0.25
18,EMPS,≤ 0.25
19,NEEL,≤ 0.25
20,MHMN,≤ 0.25
21,NGVW,≤ 0.25
22,MSFL,13.3
23,MEFL,8.98
24,MSGQ,14.3
25,MSHM,22

row,Variant,enrichment ratio
1,MSCF,1.71
2,KSFL,≤ 0.25
3,MSGA,0.29
4,MSGG,≤ 0.25
5,MRHM,≤ 0.25
6,MSTI,18.2
7,MSLY,0.424
8,KSHM,≤ 0.25
9,SKYM,≤ 0.25
10,CCSC,≤ 0.25
11,FTRK,≤ 0.25
12,MDDW,≤ 0.25
13,ADPG,≤ 0.25
14,VPPG,≤ 0.25
15,LIYG,≤ 0.25
16,MSCV,15.3
17,MSCE,≤ 0.25
18,MSTW,≤ 0.25
19,MSRL,≤ 0.25
20,MSEL,≤ 0.25
21,MSWL,14.4
22,GKQS,≤ 0.25
23,SDCI,4.22
24,QYNK,≤ 0.25
25,GGPL,≤ 0.25

row,Variant,enrichment ratio
1,SNVY,1.11
2,ADII,1.41
3,KKII,≤ 0.25
4,AKII,13.6
5,NAII,≤ 0.25
6,AAII,12.4
7,KAII,≤ 0.25
8,DMTW,≤ 0.25
9,IQGQ,≤ 0.25
10,GIPQ,≤ 0.25
11,CVSL,≤ 0.25
12,CTSL,11.6
13,KQSL,≤ 0.25
14,YTSL,≤ 0.25
15,TTSL,17.6
16,GTSL,9.63
17,TVPF,≤ 0.25
18,QVGW,2.43
19,EDEG,≤ 0.25
20,FEDM,≤ 0.25
